This excerpt belongs to a sample that is enriched for hits.
TbPYK inhibitor = qHTS of Trypanosoma Brucei Inhibitors; TbPYK enzyme, Kinase-Glo Plus ATP luminescence, 45 min; Potency, µM (highest dose often 76.8 µM), for inactives: at the highest dose activity, negative = inhibition, actives largely listed as inhibitors; 410,000 compounds, 0.12% hits; pyruvate kinase (Trypanosoma brucei), Q57TT1; note: potency is the fitted concentration of half-maximal effect; % is set by controls: 0 for no effect and ±100 for the full control effect; nearly all actives have a fitted effect of over 50% in size
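Enzyme and substrate buffer are dispensed first and compound is pin-transferred. ADP at 130 uM final then starts the reaction, which runs 45 min at room temperature. Detection reagent is added for 10 min before luminescence is imaged.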
Cycloheximide cs = Cycloheximide Counterscreen for Small Molecule Inhibitors of Shiga Toxin; max response, %; cell reporter, cycloheximide protein synthesis inhibition counterscreen; 300,000 compounds, 12% hits; in the data active = max response mostly above about 13%, no sharp cut-off; inactive = mostly below about 14%; note: read at 38.3 µM for the half of the compounds with a filed dose; 0% is about no effect
Shiga toxin inh = A qHTS for Small Molecule Inhibitors of Shiga Toxin | Vero cells, Shiga toxin protein synthesis inhibition reporter | inhibition, % at 38.7 µM | 290,000 compounds, 9.2% hits | AID 2315, 2010; in the data active = inhibition mostly above about 28%, no sharp cut-off; inactive = mostly below about 43%; note: 0% is about no effect
Sm TGR inh = qHTS Assay for the Inhibitors of Schistosoma Mansoni Peroxiredoxins; AID 485364, 2010; purified TGR, DTNB reduction, TNB absorbance 405 nm; 360,000 compounds, 3% hits; Potency, µM (doses to about 114 µM), for inactives: at the top dose activity change, negative = inhibition, usual class: inhibitors; note: potency is the fitted concentration of half-maximal effect; % is set by controls: 0 for no effect and ±100 for the full control effect; nearly all actives have a fitted effect of over 60% in size
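Kinetic colorimetric format: TGR-catalysed, NADPH-driven DTNB reduction monitored via TNB absorbance. Enzyme dispensed at 20 nM; compound exposure 15 min at room temperature before reaction start.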
Giardia FBPA inh = qHTS Assay for Inhibitors of Fructose-1,6-bisphosphate Aldolase from Giardia Lamblia; purified Giardia FBPA; Potency, µM (series often up to 59.6 µM), without a hit: top-dose activity, negative = inhibition, hits mostly inhibitors; 290,000 compounds, 0.71% hits; note: potency is the fitted concentration of half-maximal effect; % is set by controls: 0 for no effect and ±100 for the full control effect; nearly all actives have a fitted effect of over 55% in size
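Giardia FBPA (40 nM reagent) was preincubated 10 min at RT with compound (up to 57.5 uM final), then substrate plus GAPDH/TPI/NAD/arsenate coupling system with diaphorase/resazurin was added; resorufin fluorescence (525/598 nm) was read after 20 min.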
LmPK inh = qHTS Assay for Inhibitors of Leishmania Mexicana Pyruvate Kinase (LmPK); Potency, µM (series often up to 57.5 µM), inactives show at the highest dose activity change, negative = inhibition, usual class: inhibitors; Q27686; 290,000 compounds, 0.37% hits; purified LmPK, Kinase-Glo ATP luminescence, 1 h; note: potency is the fitted concentration of half-maximal effect; % is set by controls: 0 for no effect and ±100 for the full control effect
Target sequence (Q27686 whole entry, looked up): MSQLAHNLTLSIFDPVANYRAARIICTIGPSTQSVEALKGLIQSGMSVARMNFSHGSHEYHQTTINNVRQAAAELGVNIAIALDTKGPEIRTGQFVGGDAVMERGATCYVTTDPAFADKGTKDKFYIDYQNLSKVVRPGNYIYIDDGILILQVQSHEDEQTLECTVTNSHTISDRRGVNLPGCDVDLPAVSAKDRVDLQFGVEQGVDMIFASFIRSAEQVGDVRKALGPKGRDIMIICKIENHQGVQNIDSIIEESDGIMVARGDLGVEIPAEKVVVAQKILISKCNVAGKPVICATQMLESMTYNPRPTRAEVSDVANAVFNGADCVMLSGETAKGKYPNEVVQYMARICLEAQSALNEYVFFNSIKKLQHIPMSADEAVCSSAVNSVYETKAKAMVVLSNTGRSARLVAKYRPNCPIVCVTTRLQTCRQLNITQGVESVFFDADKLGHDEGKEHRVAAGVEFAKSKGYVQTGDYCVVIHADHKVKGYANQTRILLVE
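Purified LmPK (0.1 nM) converted ADP (0.1 mM) to ATP with PEP (0.5 mM) in imidazole buffer pH 7.2 with KCl and MgCl2, 1 h at room temperature. ATP was read by Kinase-Glo luminescence; data normalized to uninhibited and no-enzyme controls.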
Numbers without * were called inactive; ? = inconclusive; · = no result shown; [ ] = remark or other dose. Unless noted, calls come from the whole dose curve; as a rule, active = well fitted curve in the direction sought with a large enough effect; inconclusive = small, poorly fitted or top-dose-only effect, or another doubt; inactive = no such curve, though single readings can be large; an effect the other way counts as inactive or inconclusive.

SMILES	TbPYK inhibitor	Cycloheximide cs	Shiga toxin inh	Sm TGR inh	Giardia FBPA inh	LmPK inh
O=C1Nc2ccccc2C1Cc1ccccn1 (stereo not drawn)	-6%	-2	0	-13%	-17%	-12%
Cc1oc(S(=O)(=O)N2CCCCC2)cc1NC(=O)Nc1ccc(Cl)cc1	6%	-3	16	35µM*	2%	5%
CN(C)C(=O)c1cc(-c2ccccc2)no1	1%	22*	53*	28%	1%	-11%
COc1ccc(-c2nnc(N)s2)cc1	-6%	37*	39	-10%	6%	-7%
CCc1ccc2occ(CC(=O)Nc3nnc(C)s3)c2c1	1%	·	·	-1%	·	·
Cc1ccc2c(c1)CNc1ccccc1O2	0%	13*	45	-27%	-7%	7%
COc1nc(C)ccc1-c1noc(-c2ccccn2)n1	-5%	57*	144*	5%	18%	22µM*
CC(=O)c1cnc2c(-c3ccc(Cl)cc3)c(C)nn2c1C	4%	3	13	0%	3%	0%
COc1ccccc1NC(=O)Cn1c(=O)c(CNc2ccc(C)cc2)cc2cc3c(cc21)OCCO3	-9%	·	·	1%	·	·
CCC(C)(C(=O)NC1CCCCC1)N(Cc1ccco1)C(=O)CNC(=O)c1ccccc1 (stereo not drawn)	5%	31*	13	0%	7%	-7%
CCn1c(C(=O)OC)cc2c1ccn2-c1ccc(F)cc1	?	54*	113*	0%	-13%	4%
O=C(Nc1ccc(Cl)cc1)N1CC=CCC1	-5%	84*	109*	11%	2%	-17%
CC(C)SCCCCOc1ccc2ccccc2c1	2%	39*	33	21%	6%	-7%
CCc1cccc(CC)c1NC(=O)C(CC)n1nc(C)n2c(cc3cc(C)ccc32)c1=O (stereo not drawn)	-1%	·	·	-1%	·	·
Cc1cc(C)nc(NCc2ccc(Cl)cc2)n1	-6%	-1	-18	27%	5%	-4%
Cc1cc(C)cc(OCC(=O)Nc2cccc(-c3nc4ccccc4[nH]3)c2)c1	-7%	·	·	10%	·	·
COc1ccc(C(=O)N2CCOCC2)cc1S(=O)(=O)N1CCCc2ccccc21	5%	2	-1	-7%	-2%	3%
CC(C)Cc1cc(C(=O)Nc2cccc(O)c2)no1	-12%	10	13	-13%	1%	?
CC(C)[C@H](NC(=O)OC(C)(C)C)[C@@H](O)CC(=O)C(C)(C)C	·	·	·	·	0%[12.9 µM]	·
COC(=O)[C@H](C)NC(=O)Nc1ccc(OC)c(OC)c1	0%	-2	-2	0%	1%	1%
O=C(CCCCCN1C(=O)CCC1=O)Nc1ccc2c(c1)OCO2	-3%	9	17	-13%	0%	6%
NC(=O)C(=O)O	·	·	·	·	-3%	·
COc1ccc(Cc2nc3ccc(C(=O)N4CCC(C(N)=O)CC4)cc3o2)cc1	-1%	·	·	·	·	·
COC(=O)COc1ccc(C2Nc3c(Cl)ccc(C(=O)O)c3C3C=CCC32)cc1 (stereo not drawn)	?	-7	-14	3.5µM*	-20%	-7%
Cc1c(C(=O)Nc2ccc(F)cc2F)oc2ccc3c(c12)C(=O)CC(C)(C)O3	-2%	·	·	-26%	·	·
SMILES	TbPYK inhibitor	Cycloheximide cs	Shiga toxin inh	Sm TGR inh	Giardia FBPA inh	LmPK inh
S=c1[nH]nc(-c2ccccc2)n1C1C=CCCC1 (stereo not drawn)	8.9µM*	-3	19	0%[11.4 µM]	-8%	2.5µM*
O=[N+]([O-])c1cc([N+](=O)[O-])c2nonc2c1Nc1ccc(O)cc1	-13%	-1	-5	32µM*	-26%	-16%
COC(=O)c1sc(-c2ccc(C(C)(C)C)cc2)cc1NC(=O)c1ccccc1C(=O)O	1%	44*	84*	4%	6%	1%
COc1cc(NC(=O)c2cc3cc4ccc(OC)c(Cl)c4nc3s2)cc(OC)c1	-10%	·	·	3%	·	·
COc1ccc(OCCOc2ccccc2[N+](=O)[O-])cc1	-14%	39*	26	-3%	-3%	-1%
CCC(=O)Nc1nc2cc(OC)ccc2s1	9%	55*	183*	0%	8%	-8%
O=C(Nc1cc(Cl)ccc1N1CCOCC1)c1ccco1	-2%	-2	-15	-17%	·	-6%
CCCOc1ccc(-c2nnc(N)s2)cc1	-7%	40*	105*	2%	13%	-23%
COc1ccc(OC)c(CNc2nc3ccc(C)cc3n3nnnc23)c1	-4%	·	·	-7%	·	·
O=C1COc2ccc(C(=O)COC(=O)c3ccco3)cc2N1	3%	27*	42*	-28%	0%	-2%
O=C(O)c1ccccc1Nc1ccc([N+](=O)[O-])c2nonc12	6%	-3	-6	35µM*	-9%	-18%
COc1ccc(OC)c(/C=N/NC(=O)c2cnccn2)c1	-11%	9	69*	2%	-5%	-1%
O=C(CN1C(=O)COc2ccc(S(=O)(=O)Nc3ccccc3)cc21)Nc1cccc(Cl)c1	-5%	·	·	-2%	·	·
c1ccc(-c2cn3nc4c(nc3n2)CCCC4)cc1	?	34	2	-15%	?	0%
N#CC1=C(N)C2=CCCC[C@H]2[C@H](c2cccc(F)c2)C1(C#N)C#N	-6%	-2	-5	?	-10%	4%
O=C(CSc1nnc(CNC(=O)c2c(F)cccc2F)o1)NCc1ccc(F)cc1	2%	5	-29	28µM*	·	-12%
Cc1cc(C)c2c(=O)n(CC(=O)NC3CCCC3)sc2n1	10µM*	10	-7	?	-16%	-5%
O=C(CSc1nnc(Nc2ccccc2F)s1)NCc1ccco1	-9%	2	34	50µM*	-17%	-4%
CN1C(=O)C(=Cc2cn(CC#N)c3ccccc23)C(=O)N(C)C1=O	-2%	-5	-5	-12%	-10%	0%
Cc1ccc(C(=O)C[n+]2cc(Br)cc(Br)c2)cc1[N+](=O)[O-]	-1%	-3	17	32µM*	-1%	-3%
COc1ccc(-n2nc(C(=O)NCC(=O)N3CCN(c4ccccc4OC)CC3)c3ccccc3c2=O)cc1OC	-2%	3	-7	-17%	·	0%
CCn1c(NCc2ccco2)nc2ccccc21	1%	7	-1	4%	-1%	0%

Source: PubChem BioAssay (National Center for Advancing Translational Sciences (NCATS))
